Screening results as filed in PubChem BioAssay.
TTR transcr act: TTR transcription activators in neuroblastoma reporter cells, primary screen, cell-based, luminescence, SH-SY5Y, TTR promoter Gaussia luciferase. activation, % at 16.7 µM. 100% = recombinant luciferase protein wells. 92,000 compounds, 1.3% hits. AID 1117267, 2014;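 active = activation above the mean of all tested compounds plus 3 SD, cut at about 9.5% in these data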;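 note: cells exposed to compounds for one day before reading; 0% = median of all test compound wells on the plate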
HuH7 TTR inh: TTR promoter reporter inhibitors in hepatoma cells, counter-screen for TTR transcription activator project, cell-based, luminescence, HuH7 hepatoma. shares compounds with TTR transcr act. HuH7 TTR promoter-Gaussia luciferase reporter. inhibition, % at 16.7 µM. 1,100 compounds, 4% hits;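 active = average inhibition above the solvent-only control wells' mean plus 3 SD, cut at about 15% in these data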;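 note: 0% = cells with DMSO only and 100% = cells with inhibitor control FD; inhibitors lower well luminescence so higher value means more inhibition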
TTR act confirm: TTR transcription activators, retest, confirmation, cell-based, luminescence, SH-SY5Y, triplicate | SHSY5Y TTR promoter Gaussia luciferase; 100% = purified Lucia enzyme wells, no cells | AID 1117280, 2014 | shares compounds with TTR transcr act | 1,100 tested, under 10 active | activation, % at 16.7 µM;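 active = mean activation above a set limit taken from the earlier primary screen, cut at about 11% in these data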;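 note: 0% = DMSO-treated cells and 100% = recombinant Lucia luciferase without cells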
Starred values were filed as active, the others as inactive. Shown is part of a subset that was picked to be rich in hits.

SMILES | TTR transcr act | others
CCN1C(=O)[C@@H]2[C@@H](c3ccc(-c4ccc5c(c4)OCO5)cc3)N3CCCC[C@@]3(C(=O)OC)[C@@H]2C1=O | -2
CCCC/C=C1/[C@H](CC)N(C)C2=N[C@@H](c3ccccc3)CC(=O)N21 | -1
Cc1nc(NCCCn2ccnc2)c2oc3ccccc3c2n1 | 49* | HuH7 TTR inh=-1;TTR act confirm=1
CCOC(=O)c1c(C)nc(-c2ccccc2)nc1NC(=O)CC | -3
CCOC(=O)Cn1c(=O)oc2cc(S(=O)(=O)N3CCc4ccccc43)ccc21 | 14* | HuH7 TTR inh=-4;TTR act confirm=0
CC(=C\C=O)/C(C)=C/CC[C@@H]1O[C@@H]2C[C@@H]3O[C@](C)(C[C@H]4C[C@H](O)[C@@H]5O[C@@H]6C[C@H](O)[C@@H](C)O[C@@]6(C)CC[C@H]5O4)[C@@H](O)CC[C@@]3(C)O[C@H]2[C@@H](O)[C@@H]1C | 1
CC(C)(C)OC(=O)N1c2ccccc2[C@]2(N3CCCC3)C[C@H](C(=O)O)N(C(=O)OC(C)(C)C)[C@H]12 | 2
COC[C@@H]1CCCN1c1ccc2c(c1)OCCCN(C1CC1)S2(=O)=O | 4
O=C(CSc1nc2ccccc2o1)NCC1CCCO1 (centres undefined) | 0
COc1cc(/C=C/C(=O)O)cc(S(=O)(=O)NNC(=O)c2cc(C)oc2C)c1OC | 4
Cc1cc(C)cc(N2C(=O)C3CCCN3C2=S)c1 (centres undefined) | 0
COc1ccc2c(c1C(=O)/C=C/c1ccccc1)OC(C)(C)C=C2 | 0
COc1ccc(Cn2ccc3ccc(-c4ccc5ccn(Cc6ccc(C#N)cc6)c5c4)cc32)cc1 | 5
O=S(=O)(CC1NCCc2ccccc21)NCCc1ccccc1 (centres undefined) | 0
Cc1ccc(CN2CCCCC(NC(=O)Nc3ccccc3F)C2=O)cc1 (centres undefined) | -2
Cc1cc(C)c(OCC(=O)Nc2ccccc2N2CCOCC2)c(C)c1 | -2
CCOc1ncccc1C(=O)N(CCC(C)C)c1c(N)n(Cc2ccccc2)c(=O)[nH]c1=O | 17* | HuH7 TTR inh=-5;TTR act confirm=0
CC(C)CNS(=O)(=O)/C=C/c1ccccc1CCNC(=O)OC(C)(C)C | 1
CCCCNC(=O)C[C@H]1C[C@@]2(C(=O)OCC)CCCC3=C2N(CCC3)C1=O | -1
CCCCn1nc2cc(C(=O)NC3CCc4ccccc43)ccc2c1OCC (centres undefined) | 1
Cc1cccc(C(=O)N[C@H]2CC[C@@]34CCCN3C(=O)CCC[C@H]4[C@H]2C)c1 | 0
Cc1ccccc1CN1CCCCC(NC(=O)Nc2ccccc2-c2ccccc2)C1=O (centres undefined) | -1
CCCN1CNc2c(c(=O)[nH]c(=S)n2CCc2cccc(Cl)c2Cl)C1 | 2
CCC[C@H]1[C@@H](OC(=O)N2CCOCC2)CC[C@@]23CCCN2C(=O)CCC[C@@H]13 | 0
CN(C)CCCNC(=O)c1cc2sc3ccccc3c2s1 | 2
SMILES | TTR transcr act | others
COc1cccc(NC(=O)COC(=O)c2c3c(nc4ccccc24)CCC(C)C3)c1 (centres undefined) | 11* | HuH7 TTR inh=-3;TTR act confirm=0
CC(=O)c1ccc(NC(=O)CSCC(=O)Nc2ccc3ccccc3c2)cc1 | 11* | HuH7 TTR inh=-26;TTR act confirm=4
COc1cccc2c(NCc3ccccc3)nc(-n3c(N)nc4ccccc43)nc12 | 4
c1ccc(-c2cccc(CNc3nc(-c4ccccn4)nnc3-c3ccccc3)c2)cc1 | -3
COc1ccc2cc(C(=O)NC3CCCCC3)c(=O)oc2c1 | 11* | HuH7 TTR inh=-5;TTR act confirm=0
O=C(OCCCCSc1nnc(-c2cccc3ccccc23)o1)c1ccc(F)cc1 | 2
O=C(Nc1ncccc1Cl)c1cccc(F)c1 | 12* | HuH7 TTR inh=-17;TTR act confirm=0
O=C/C(=C\Nc1ccccn1)c1nc2cc(Cl)ccc2o1 | 1
COc1ccc(-n2c(SCC(=O)Nc3nccs3)nc3c(c2=O)SCC3)cc1 | 2
O=C1CCC(=O)N1c1ccccc1 | 1
COc1ccc(S(=O)(=O)NC2CCN(C#N)CC2)cc1 | 4
CCN1C(=O)[C@H]2[C@@H](c3ccc(OC)cc3)N3C(=O)CN(Cc4ccccc4)C(=O)[C@@]3(Cc3ccccc3)[C@H]2C1=O | 5
Cc1ccc(SCCN2CCN(C)CCC2=O)cc1 | 0
O=C(Nc1cccc(Cl)c1)O[C@@H]1CC[C@@]23CCCN2C(=O)CCC[C@H]3C1 | -2
CCOc1cc2c(C)cc(=O)oc2cc1Cl | 0
CCCC1CCC2(CC1)CCC2OC(=S)Nc1cccc(I)c1 (centres undefined) | 1
CCOC(=O)c1cnc2cc(-c3ccc(C(C)(C)C)cc3)nn2c1N | 0
COC(=O)[C@]12CCCCC=C1N(Cc1ccc(OC)cc1)C(=O)[C@@H]2CC(=O)N1CCC(c2ccccc2)CC1 | 1
O=C(Cn1[nH]c(=O)c2ccccc2c1=O)Nc1ccc(-c2nnc3n2CCCCC3)cc1 | 12* | HuH7 TTR inh=-15;TTR act confirm=1
